# Laboratory results as given in the supplement of paper PMC10849652.
# About 7,900 targets were measured; listed, in parts, are those with a hit and a random draw of the rest. About 0.6% of all pairs of compound and target were hits. A number with no mark means an inactive call.
# Compound: Cc1ccc(C(=O)N(CCCN)[C@@H](c2nc3cc(Cl)ccc3c(=O)n2Cc2ccccc2)C(C)C)cc1 [ispinesib]
# Test: log2 fold change, soluble protein after heating vs DMSO (PISA); higher = thermal stabilisation; K562 cells, 10 uM, 30 min; active = over 0.2 and 3.5 SD of the protein, either way, in both replicates (recomputed)
# How it was run: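 K562 cells (2×10^6 cells/mL) were treated with 10 μM compound for 30 min, and aliquots were heated for 3 min over 48°C-58°C. Pooled aliquots were extracted in PBS with 0.5% NP-40 at 4°C, and the supernatant after 21,000xg for 90 min was measured by TMTpro 16plex LC-MS/MS with channel sums equalised. Reported thermal stability, relative to control samples and from duplicates, is a log2 fold change.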
# Chain of UniProt Q7Z7E8 (Q7Z7E8 whole entry, looked up): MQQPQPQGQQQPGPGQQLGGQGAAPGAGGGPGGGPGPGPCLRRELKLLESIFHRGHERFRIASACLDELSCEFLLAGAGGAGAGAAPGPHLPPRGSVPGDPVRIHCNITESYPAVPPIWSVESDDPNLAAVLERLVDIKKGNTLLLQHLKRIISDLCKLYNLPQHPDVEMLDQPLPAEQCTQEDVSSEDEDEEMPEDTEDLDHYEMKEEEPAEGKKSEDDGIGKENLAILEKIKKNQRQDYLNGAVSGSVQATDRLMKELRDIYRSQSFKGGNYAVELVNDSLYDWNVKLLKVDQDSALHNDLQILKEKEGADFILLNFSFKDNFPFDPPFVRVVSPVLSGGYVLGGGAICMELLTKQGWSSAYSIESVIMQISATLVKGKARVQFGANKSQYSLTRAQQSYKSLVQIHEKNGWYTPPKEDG
# Chain of UniProt O00220 (O00220 whole entry, looked up): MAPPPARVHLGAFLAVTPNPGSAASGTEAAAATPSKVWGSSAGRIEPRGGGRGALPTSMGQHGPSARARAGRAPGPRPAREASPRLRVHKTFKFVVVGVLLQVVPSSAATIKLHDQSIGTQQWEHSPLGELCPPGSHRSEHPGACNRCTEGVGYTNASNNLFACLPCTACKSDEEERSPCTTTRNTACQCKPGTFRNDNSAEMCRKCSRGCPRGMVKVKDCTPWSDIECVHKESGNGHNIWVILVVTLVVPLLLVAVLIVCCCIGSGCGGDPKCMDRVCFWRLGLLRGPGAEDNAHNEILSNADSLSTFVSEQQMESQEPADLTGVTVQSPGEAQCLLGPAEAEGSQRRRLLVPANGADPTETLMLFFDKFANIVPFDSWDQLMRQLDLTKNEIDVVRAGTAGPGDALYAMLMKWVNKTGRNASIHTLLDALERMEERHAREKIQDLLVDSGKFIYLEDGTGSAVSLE
# Chain of UniProt Q9NQH7 (Q9NQH7 whole entry, looked up): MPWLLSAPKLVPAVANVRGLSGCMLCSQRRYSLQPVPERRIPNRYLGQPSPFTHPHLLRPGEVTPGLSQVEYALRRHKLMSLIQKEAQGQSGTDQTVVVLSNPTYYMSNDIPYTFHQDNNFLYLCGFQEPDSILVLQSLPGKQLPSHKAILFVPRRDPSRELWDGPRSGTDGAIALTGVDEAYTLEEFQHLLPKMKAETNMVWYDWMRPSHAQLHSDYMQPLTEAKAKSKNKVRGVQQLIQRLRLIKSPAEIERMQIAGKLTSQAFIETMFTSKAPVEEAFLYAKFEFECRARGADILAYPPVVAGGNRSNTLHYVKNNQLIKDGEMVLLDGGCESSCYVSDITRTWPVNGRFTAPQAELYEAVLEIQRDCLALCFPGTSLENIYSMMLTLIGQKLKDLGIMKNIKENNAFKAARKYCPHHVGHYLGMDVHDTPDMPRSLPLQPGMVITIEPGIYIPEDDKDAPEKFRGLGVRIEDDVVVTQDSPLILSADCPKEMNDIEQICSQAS
# Chain of UniProt Q9UEU0 (Q9UEU0 whole entry, looked up): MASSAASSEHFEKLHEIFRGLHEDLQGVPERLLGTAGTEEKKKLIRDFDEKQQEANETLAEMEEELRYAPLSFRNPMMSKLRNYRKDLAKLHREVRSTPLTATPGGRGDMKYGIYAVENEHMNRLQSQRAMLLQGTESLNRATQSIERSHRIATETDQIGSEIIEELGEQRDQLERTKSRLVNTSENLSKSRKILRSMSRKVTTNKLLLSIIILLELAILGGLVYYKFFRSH
# Chain of UniProt Q9H269 (Q9H269 whole entry, looked up): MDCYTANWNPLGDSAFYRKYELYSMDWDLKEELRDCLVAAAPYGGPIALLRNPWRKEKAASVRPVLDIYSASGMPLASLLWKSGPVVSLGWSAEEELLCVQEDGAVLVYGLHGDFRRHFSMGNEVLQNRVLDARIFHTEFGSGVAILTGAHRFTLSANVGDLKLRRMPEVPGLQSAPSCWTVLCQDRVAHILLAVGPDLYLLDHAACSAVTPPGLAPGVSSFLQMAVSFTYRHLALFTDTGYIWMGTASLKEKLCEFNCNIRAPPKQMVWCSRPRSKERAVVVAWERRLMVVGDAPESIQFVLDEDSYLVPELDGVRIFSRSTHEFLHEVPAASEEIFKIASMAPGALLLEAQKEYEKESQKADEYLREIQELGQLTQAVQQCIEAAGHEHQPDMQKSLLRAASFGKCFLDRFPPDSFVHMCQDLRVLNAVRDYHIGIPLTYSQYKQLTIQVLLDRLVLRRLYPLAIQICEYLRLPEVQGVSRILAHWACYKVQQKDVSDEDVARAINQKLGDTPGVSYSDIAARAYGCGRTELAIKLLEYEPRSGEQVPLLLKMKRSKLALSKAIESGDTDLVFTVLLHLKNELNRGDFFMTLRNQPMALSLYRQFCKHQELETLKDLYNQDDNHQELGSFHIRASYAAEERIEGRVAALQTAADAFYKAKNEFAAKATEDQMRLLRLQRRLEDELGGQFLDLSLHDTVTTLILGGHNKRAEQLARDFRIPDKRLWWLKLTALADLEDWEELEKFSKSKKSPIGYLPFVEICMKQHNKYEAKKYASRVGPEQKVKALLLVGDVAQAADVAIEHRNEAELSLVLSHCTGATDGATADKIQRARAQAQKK
# Chain of UniProt P51809 (P51809 whole entry, looked up): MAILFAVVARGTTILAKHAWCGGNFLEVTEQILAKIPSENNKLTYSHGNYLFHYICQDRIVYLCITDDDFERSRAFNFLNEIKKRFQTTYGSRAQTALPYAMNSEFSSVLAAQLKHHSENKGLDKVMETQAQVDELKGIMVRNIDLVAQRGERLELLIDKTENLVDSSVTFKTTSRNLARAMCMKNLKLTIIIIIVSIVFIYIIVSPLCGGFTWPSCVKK
# Chain of WASHC2C, A0A096LPC5 (A0A096LPC5 whole entry, looked up): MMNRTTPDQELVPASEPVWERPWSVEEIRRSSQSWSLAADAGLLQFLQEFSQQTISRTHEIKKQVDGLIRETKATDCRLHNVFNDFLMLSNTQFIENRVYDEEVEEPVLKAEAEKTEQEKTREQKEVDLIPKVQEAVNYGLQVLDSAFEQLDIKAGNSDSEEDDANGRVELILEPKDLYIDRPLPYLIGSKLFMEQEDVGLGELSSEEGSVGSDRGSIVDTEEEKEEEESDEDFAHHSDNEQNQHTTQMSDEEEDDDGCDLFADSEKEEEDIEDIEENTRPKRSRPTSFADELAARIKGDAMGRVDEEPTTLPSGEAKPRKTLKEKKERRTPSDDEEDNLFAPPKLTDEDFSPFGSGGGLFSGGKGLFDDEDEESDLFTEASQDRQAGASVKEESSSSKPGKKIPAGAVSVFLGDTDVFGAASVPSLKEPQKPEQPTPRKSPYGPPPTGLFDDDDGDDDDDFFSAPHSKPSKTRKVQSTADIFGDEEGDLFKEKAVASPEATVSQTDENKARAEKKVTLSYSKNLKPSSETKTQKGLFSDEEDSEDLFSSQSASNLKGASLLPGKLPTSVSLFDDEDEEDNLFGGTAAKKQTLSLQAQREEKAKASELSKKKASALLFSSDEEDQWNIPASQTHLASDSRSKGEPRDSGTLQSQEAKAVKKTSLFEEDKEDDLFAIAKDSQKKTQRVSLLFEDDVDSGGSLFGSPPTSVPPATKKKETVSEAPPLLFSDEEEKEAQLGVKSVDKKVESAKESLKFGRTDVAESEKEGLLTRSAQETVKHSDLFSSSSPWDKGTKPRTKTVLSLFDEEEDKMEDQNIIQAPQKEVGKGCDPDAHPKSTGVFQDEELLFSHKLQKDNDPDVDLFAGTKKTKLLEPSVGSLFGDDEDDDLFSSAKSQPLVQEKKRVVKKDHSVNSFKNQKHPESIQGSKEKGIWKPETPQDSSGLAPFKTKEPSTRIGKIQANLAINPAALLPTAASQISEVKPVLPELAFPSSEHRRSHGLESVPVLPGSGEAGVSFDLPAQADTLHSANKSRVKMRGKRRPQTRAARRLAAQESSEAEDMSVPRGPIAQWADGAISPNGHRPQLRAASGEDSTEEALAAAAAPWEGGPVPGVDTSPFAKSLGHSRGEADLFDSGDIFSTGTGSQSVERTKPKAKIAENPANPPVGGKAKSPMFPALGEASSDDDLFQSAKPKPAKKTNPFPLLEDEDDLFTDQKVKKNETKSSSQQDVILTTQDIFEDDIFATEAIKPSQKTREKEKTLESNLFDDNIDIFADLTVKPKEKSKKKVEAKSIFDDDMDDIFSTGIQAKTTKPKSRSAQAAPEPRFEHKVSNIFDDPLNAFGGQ
# Chain of UniProt P21796 (P21796 whole entry, looked up): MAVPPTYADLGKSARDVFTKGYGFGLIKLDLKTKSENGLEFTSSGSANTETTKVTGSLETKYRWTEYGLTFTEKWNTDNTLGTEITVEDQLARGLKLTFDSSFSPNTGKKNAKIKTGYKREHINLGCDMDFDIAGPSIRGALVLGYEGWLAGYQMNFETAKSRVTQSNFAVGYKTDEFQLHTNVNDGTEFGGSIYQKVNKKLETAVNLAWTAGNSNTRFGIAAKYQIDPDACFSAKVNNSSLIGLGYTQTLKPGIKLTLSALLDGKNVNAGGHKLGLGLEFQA
# Chain of UniProt Q9Y5K5 (Q9Y5K5 whole entry, looked up): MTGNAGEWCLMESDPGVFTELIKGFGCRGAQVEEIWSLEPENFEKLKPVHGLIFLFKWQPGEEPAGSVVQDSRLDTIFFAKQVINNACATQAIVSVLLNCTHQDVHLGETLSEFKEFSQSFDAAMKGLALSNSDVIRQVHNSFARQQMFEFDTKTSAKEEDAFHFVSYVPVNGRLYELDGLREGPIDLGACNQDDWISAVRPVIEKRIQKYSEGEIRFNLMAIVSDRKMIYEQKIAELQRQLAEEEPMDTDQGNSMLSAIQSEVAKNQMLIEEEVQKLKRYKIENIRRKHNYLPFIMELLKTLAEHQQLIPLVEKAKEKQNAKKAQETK
# Chain of UniProt A0PJW6 (A0PJW6 whole entry, looked up): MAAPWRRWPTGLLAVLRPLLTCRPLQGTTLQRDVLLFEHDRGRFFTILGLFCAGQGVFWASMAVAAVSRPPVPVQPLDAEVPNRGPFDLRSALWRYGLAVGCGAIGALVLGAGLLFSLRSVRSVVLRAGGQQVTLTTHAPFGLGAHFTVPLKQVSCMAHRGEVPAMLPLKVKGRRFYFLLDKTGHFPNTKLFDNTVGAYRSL
row,Target,log2 fold change
1,TSG101 (UniProt Q99816),-0.037
2,VTA1 (UniProt Q9NP79),-0.014
3,VDAC1 (UniProt P21796),0.034
4,"WASHC2C, A0A096LPC5",-0.135
5,VTI1B (UniProt Q9UEU0),-0.41 (active)
6,UBE2Q1 (UniProt Q7Z7E8),-0.001
7,USP48 isoform 8 (UniProt Q86UV5),-0.07
8,USP15 (UniProt Q9Y4E8),-0.036
9,UFD1 isoform 1 (UniProt Q92890),0.036
10,WDR46 (UniProt O15213),-0.081
11,USP14 (UniProt P54578),0.017
12,XPNPEP3 (UniProt Q9NQH7),-0.046
13,UCHL5 (UniProt Q9Y5K5),-0.056
14,VPS16 (UniProt Q9H269),-0.239
15,VAMP7 (UniProt P51809),-0.275 (active)
16,XPO1 (UniProt O14980),-0.081
17,TNFRSF10A (UniProt O00220),-0.075
18,UBLCP1 (UniProt Q8WVY7),0.126
19,TMEM189-UBE2V1 (UniProt I3L0A0),0.071
20,WASH2P (UniProt Q6VEQ5),-0.358 (active)
21,VTI1A (UniProt Q96AJ9),-0.237
22,TNNC2 (UniProt P02585),0.022
23,TMEM223 (UniProt A0PJW6),-0.254 (active)
